# Assay results: PubChem BioAssay (NCATS)
# Records with an inconclusive call do not appear. Active and inactive are the calls of the source. Calls come from the whole dose curve; as a rule, active = well fitted activation curve with a large enough effect; inconclusive = small, poorly fitted or top-dose-only effect; inactive = flat fitted curve, though single readings scatter.
# Test: Primary redox qHTS assay for identification of artifact compounds. (AID 1845223)
# Conditions: Amplex Red/HRP redox cycling with DTT, fluorescence; series mostly up to 53.8 µM; redox activity (% of DA3003): at the top concentration
# From the text: PI: Alexander Tropsha Ph.D.
# UNC Eshelman School of Pharmacy
# University of North Carolina, Chapel Hill, North Carolina
# Hits from high-throughput screening (HTS) of chemical libraries are often false positives due to their interference with the assay detection technology. In response to this problem, we generated the largest publicly available library of chemical liabilities and developed a free webtool to predict HTS artifacts, both of which are described herein. More specifically, we generated, curated, and integrated HTS datasets for thiol reactivity, redox activity, and luciferase (firefly and nano) activity. Using these curated datasets, we developed and validated several Quantitative Structure-Interference Relationship (QSIR) models to predict nuisance behavior. […] These models were employed for virtual profiling of the National Center for Advancing Translational Science's (NCATS) in-house library, and 256 compounds for each assay were selected for the experimental validation of nuisance behavior. The BA for these external predictions ranged from 58 to 78% for compounds within the applicability domains of the models. […] The models developed in this study, along with aggregation models previously developed by our group (SCAM Detective) were implemented in "Liability Predictor," an online tool which may be used as part of chemical library design or for triaging HTS hits. Both the models and the curated datasets are publicly available at https://liability.mml.unc.edu/.
# SEQUENCE No. (e.g., 1, 2, 3, etc.); […] (e.g., Cells, Incubation, Reagent, etc.); VALUE; DESCRIPTION.
# 1; Reagent; 3 uL; Amplex Red and HRP mixture.
# 2; Compounds and control; 16 nL; Kalypsis pin tool (Wako USA) equipped with a 1536-well pin head. […]
# 6; Detection; Fluorescence, ViewLux microplate reader, 525 nm excitation, 598 nm emission.
# NOTES (numbers refer to Sequence numbers above)
# 1. 3 uL of a mixture containing Amplex Red (25 uM final concentration) and horseradish peroxidase (HRP; 250 mU/mL final concentration) in assay buffer (HBSS) was dispensed into all wells of a 1536-well assay plate (solid-bottom black plate; Greiner Bio One, Monroe, NC).
# 2. A Wako Pin-tool (Wako Automation, Richmond, VA) was used to transfer 16 nL of compounds (consisting of 7-plates in qHTS format, final concentration range 18.3 nM to 114 uM) or control DA3003 (final concentration range 1.22 nM to 40 uM).
# 3. 15 min. incubation at room temperature protected from light.
# 4. 1 uL of DTT (prepared fresh; final concentration 250 uM) was dispensed for a final assay volume of 4 uL.
# 5. Plates were centrifuged (121xg, 15 seconds) and incubated for 30 minutes at room temperature protected from light.
# 6. Samples were read for fluorescence (Ex/Em = 525(20)/598(25) nm) on a ViewLux CCD imager (PerkinElmer). Data were normalized to DMSO (0% activity) and DA3003 (10 uM final concentration; 100% activity) and the resulting percent inhibition data were fitted to a 4-parameter Hill equation using NCATS in-house software.
# Potency is the fitted concentration of half-maximal effect.
Compound,redox activity (% of DA3003),Potency
CCc1nc(-c2cccc(C)c2)c(-c2ccnc(NC(=O)c3ccccc3)c2)s1,-3.07% (inactive),–
c1cncc(CN2CCC(n3ncc4c(N5CCOCC5)nc(-c5ccc6[nH]ccc6c5)nc43)CC2)c1,2.93% (inactive),–
Cc1cncc2cccc(S(=O)(=O)N3CCCN(C(=O)CN)C[C@@H]3C)c12,-6.37% (inactive),–
CCN(CC)Cc1ccc2cc(COC(=O)Nc3ccc(C(=O)NO)cc3)ccc2c1,-9.15% (inactive),–
CN1CCc2c(c3ccccc3n2Cc2ccc(C(=O)NO)cc2)C1,19.4% (inactive),–
COc1cc(CCc2cc(NC(=O)c3ccc(N4C[C@@H](C)N[C@@H](C)C4)cc3)n[nH]2)cc(OC)c1,0.688% (inactive),–
OCCNC1CCCc2c1[nH]c1ccc(-c3ccccc3)cc21 (stereo not given),10.9% (inactive),–
CN(C)CC(=O)N1CCC(c2ccc(NC(=O)c3ncc(C#N)[nH]3)c(C3=CCCCC3)c2)CC1,12.2% (inactive),–
CCOc1cc2c(c(F)c1OCC)C(=N)N(CC(=O)c1cc(N3CCOCC3)c(OC)c(C(C)(C)C)c1)C2,8.17% (inactive),–
O=C(Nc1cc2cc[nH]c2cn1)c1ccccc1,0.0296% (inactive),–
c1ccc2c(Oc3nc(Nc4ccc(N5CCOCC5)cc4)c4ncn(C5CCCCC5)c4n3)cccc2c1,-5.3% (inactive),–
N[C@H]1CN(c2c(F)cc3c(=O)c(C(=O)O)cn(C4C[C@@H]4F)c3c2Cl)CC12CC2 (stereo not given in full),1.12% (inactive),–
Cc1ccccc1C(=O)Nc1ccc(C(=O)N2CCCC(O)c3cc(Cl)ccc32)c(C)c1 (stereo not given),11.7% (inactive),–
CC1=C(C(=O)Nc2cc3cn[nH]c3cc2F)C(c2ccc(Cl)cc2F)N=C(c2ccnc(Cl)c2)N1 (stereo not given),-1.23% (inactive),–
Cn1cc(-c2ccc3ncc(Cc4ccc5ncccc5c4)n3n2)cn1,2.18% (inactive),–
C[C@@H](Cc1cc2c(c(C(N)=O)c1)N(CCCO)CC2)NCCOc1ccccc1OCC(F)(F)F,2.67% (inactive),–
c1cc(N[C@@H]2CCNC2)nc(-c2cnc3ccc(-c4cn[nH]c4)cn23)c1,-1.05% (inactive),–
Nc1ccc(C(=O)Nc2cccc(-c3nc(N4CCOCC4)c4oc5ncccc5c4n3)c2)cn1,5.47% (inactive),–
FC(F)(F)c1ccc(Nc2nc3ccc(Oc4ccnc(-c5ncc(C(F)(F)F)[nH]5)c4)cc3[nH]2)cc1,-2.16% (inactive),–
Nc1ccn(C2CO[C@H](CO)O2)c(=O)n1 (stereo not given in full),-10.5% (inactive),–

Compound,redox activity (% of DA3003),Potency
CCCCOc1ccc(C(=O)Nc2ccc(F)cc2F)cc1,-7.01% (inactive),–
CS(=O)(=O)N1CCc2c(-c3cnc(N)nc3)nc(N3CCOCC3)nc21,-1.17% (inactive),–
Cc1cnc(Nc2ccc(CN3CCOCC3)cc2)nc1Nc1cccc(S(=O)(=O)NC(C)(C)C)c1,0.0759% (inactive),–
Cc1ncc(-c2ccnc(Nc3ccc(S(C)(=O)=O)cc3)n2)n1C(C)C,-4.52% (inactive),–
Cn1cnc2c(F)c(Nc3ccc(Br)cc3F)c(C(=O)NOCCO)cc21,-2.89% (inactive),–
CCOC(=O)[C@@H](N)Cc1ccc(-c2cc(O[C@H](c3ccc(Cl)cc3-n3ccc(C)n3)C(F)(F)F)nc(N)n2)cc1,0.0944% (inactive),–
COc1ccc(S(=O)(=O)Nc2cccnc2Nc2ccc(O)cc2)cc1,-8.23% (inactive),–
Oc1ccc([C@@H]2Oc3ccc(O)cc3[C@@H]3CCC[C@@H]32)cc1,-2.87% (inactive),–
C=CC(=O)Nc1ccc2ncnc(Nc3ccc(OCc4cccc(F)c4)c(Cl)c3)c2c1,-10.8% (inactive),–
C[C@H]1[C@@H](OC(=O)CCC(=O)O)O[C@@H]2O[C@@]3(C)CC[C@@H]4[C@H](C)CC[C@@H]1[C@@]24OO3,-5.93% (inactive),–
O=C(Nc1ccc(Oc2ccnc3[nH]ccc23)c(F)c1)c1cccn(-c2ccc(F)cc2)c1=O,-1.84% (inactive),–
CC(C)n1cnc2c(NCCc3ccc(O)cc3)nc(-c3csc4ccccc34)nc21,-3.7% (inactive),–
Oc1cc(-c2nc(-c3ccccc3)[nH]c2-c2ccncc2)ccc1Cl,-2.83% (inactive),–
O=C(O)c1ccc(Nc2ncc3c(n2)-c2ccc(Cl)cc2C(c2c(F)cccc2F)=NC3)cc1,12.2% (inactive),–
N#Cc1c(C2CCNCC2)cc(-c2c(O)cccc2OCC2CC2)nc1N,-6.65% (inactive),–
CCC[C@H]1C[C@H](C(=O)N[C@@H]([C@@H]2O[C@@H](SC)[C@@H](O)[C@@H](O)[C@@H]2O)[C@H](C)Cl)N(C)C1,16.3% (inactive),–
CC(C)(N)c1ccc(-c2nc3ccccc3nc2-c2ccccc2)cc1,14.8% (inactive),–
C[N+]1(C)[C@@H]2C[C@@H](OC(=O)C(O)(c3cccs3)c3cccs3)C[C@H]1[C@@H]1O[C@@H]12,-3.61% (inactive),–
FC(F)c1nc2ccccc2n1-c1nc(N2CCOCC2)nc(N2CCOCC2)n1,-9.06% (inactive),–
Cc1coc2c1C(=O)C(=O)c1c-2ccc2c(C)cccc12,–,1060 nM (active)
